Experimental data as given in the supplement of paper PMC4466140.

What was measured:
Assay in all cases: SPOT peptide array binding signal intensity (averaged, normalized) (arbitrary units (background-subtracted, floor 0; scale differs between SH3 domains)); higher = stronger binding of the SH3 domain to the peptide
AgAbp1 = target: AgAbp1
Summary of the method: (§1)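 GST-fused SH3 domains, from four yeast species, were produced in E. coli BL21(DE3) and captured on glutathione Sepharose. Membranes of cellulose carrying synthetic 15-mer peptides, in which cysteines had been replaced by serines, were exposed to each domain at 10 μg/ml overnight at 4°C in TBS-based blocking buffer. After anti-GST antibody, an HRP anti-mouse secondary and luminol, spots were imaged and quantified using Genespotter. Binding signal is normalized and background-subtracted spot intensity, averaged over replicates, in arbitrary units that differ between domains.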

AgBbc1 = target: AgBbc1
Summary of the method: as §1

AgBem1-D1 = target: AgBem1-D1
Summary of the method: as §1

AgBzz1-D1 = target: AgBzz1-D1
Summary of the method: as §1

AgBzz1-D2 = target: AgBzz1-D2
Summary of the method: as §1

AgCyk3 = target: AgCyk3
Summary of the method: as §1

AgFus1 = target: AgFus1
Summary of the method: as §1

AgHof1 = target: AgHof1
Summary of the method: as §1

AgHse1 = target: AgHse1
Summary of the method: as §1

AgLsb1 = target: AgLsb1
Summary of the method: as §1

AgLsb4 = target: AgLsb4
Summary of the method: as §1

AgMyo5 = target: AgMyo5
Summary of the method: as §1

AgNbp2 = target: AgNbp2
Summary of the method: as §1

AgRvs167 = target: AgRvs167
Summary of the method: as §1

AgSho1 = target: AgSho1
Summary of the method: as §1

AgSla1-D1-D2 = target: AgSla1-D1-D2
Summary of the method: as §1

AgSla1-D3 = target: AgSla1-D3
Summary of the method: as §1

CaAbp1-D1 = target: CaAbp1-D1
Summary of the method: as §1

CaAbp1-D2 = target: CaAbp1-D2
Summary of the method: as §1

CaBbc1 = target: CaBbc1
Summary of the method: as §1

CaBem1-D1 = target: CaBem1-D1
Summary of the method: as §1

CaBzz1-D1 = target: CaBzz1-D1
Summary of the method: as §1

CaBzz1-D2 = target: CaBzz1-D2
Summary of the method: as §1

CaCyk3 = target: CaCyk3
Summary of the method: as §1

CaFus1 = target: CaFus1
Summary of the method: as §1

CaHof1 = target: CaHof1
Summary of the method: as §1

CaHse1 = target: CaHse1
Summary of the method: as §1

CaLsb1 = target: CaLsb1
Summary of the method: as §1

CaLsb4 = target: CaLsb4
Summary of the method: as §1

CaMyo5 = target: CaMyo5
Summary of the method: as §1

CaNbp2 = target: CaNbp2
Summary of the method: as §1

CaRvs167 = target: CaRvs167
Summary of the method: as §1

CaRvs167-3 = target: CaRvs167-3
Summary of the method: as §1

CaSho1 = target: CaSho1
Summary of the method: as §1

CaSla1-D1-D2 = target: CaSla1-D1-D2
Summary of the method: as §1

CaSla1-D3 = target: CaSla1-D3
Summary of the method: as §1

ScAbp1 = target: ScAbp1
Summary of the method: as §1

ScBbc1 = target: ScBbc1
Summary of the method: as §1

ScBem1-D1 = target: ScBem1-D1
Summary of the method: as §1

ScBzz1-D1 = target: ScBzz1-D1
Summary of the method: as §1

ScBzz1-D2 = target: ScBzz1-D2
Summary of the method: as §1

ScCyk3 = target: ScCyk3
Summary of the method: as §1

ScFus1 = target: ScFus1
Summary of the method: as §1

ScHof1 = target: ScHof1
Summary of the method: as §1

ScHse1 = target: ScHse1
Summary of the method: as §1

ScLsb1 = target: ScLsb1
Summary of the method: as §1

ScLsb2 = target: ScLsb2
Summary of the method: as §1

ScLsb3 = target: ScLsb3
Summary of the method: as §1

ScLsb4 = target: ScLsb4
Summary of the method: as §1

ScMyo3 = target: ScMyo3
Summary of the method: as §1

ScMyo5 = target: ScMyo5
Summary of the method: as §1

ScNbp2 = target: ScNbp2
Summary of the method: as §1

ScPex13 = target: ScPex13
Summary of the method: as §1

ScRvs167 = target: ScRvs167
Summary of the method: as §1

ScSho1 = target: ScSho1
Summary of the method: as §1

ScSla1-D1-D2 = target: ScSla1-D1-D2
Summary of the method: as §1

ScSla1-D3 = target: ScSla1-D3
Summary of the method: as §1

SpAbp1-D1 = target: SpAbp1-D1
Summary of the method: as §1

SpBbc1 = target: SpBbc1
Summary of the method: as §1

SpBzz1-D1 = target: SpBzz1-D1
Summary of the method: as §1

SpBzz1-D2 = target: SpBzz1-D2
Summary of the method: as §1

SpCyk3 = target: SpCyk3
Summary of the method: as §1

SpHof1 = target: SpHof1
Summary of the method: as §1

SpHof1-2 = target: SpHof1-2
Summary of the method: as §1

SpHof1-3 = target: SpHof1-3
Summary of the method: as §1

SpHse1 = target: SpHse1
Summary of the method: as §1

SpLsb1 = target: SpLsb1
Summary of the method: as §1

SpLsb4 = target: SpLsb4
Summary of the method: as §1

SpMyo1 = target: SpMyo1
Summary of the method: as §1

SpNbp2 = target: SpNbp2
Summary of the method: as §1

SpPex13 = target: SpPex13
Summary of the method: as §1

SpRvs167 = target: SpRvs167
Summary of the method: as §1

SpSla1-D1-D2 = target: SpSla1-D1-D2
Summary of the method: as §1

SpSla1-D3 = target: SpSla1-D3
Summary of the method: as §1

## VPVAPPPPPASLGQS
AgAbp1
  SPOT peptide array binding signal intensity: ≤ 0
AgBbc1
  SPOT peptide array binding signal intensity: ≤ 0
AgBem1-D1
  SPOT peptide array binding signal intensity: 15
AgBzz1-D1
  SPOT peptide array binding signal intensity: 0.5
AgBzz1-D2
  SPOT peptide array binding signal intensity: ≤ 0
AgCyk3
  SPOT peptide array binding signal intensity: ≤ 0
AgFus1
  SPOT peptide array binding signal intensity: ≤ 0
AgHof1
  SPOT peptide array binding signal intensity: ≤ 0
AgHse1
  SPOT peptide array binding signal intensity: 17
AgLsb1
  SPOT peptide array binding signal intensity: 0.25
AgLsb4
  SPOT peptide array binding signal intensity: ≤ 0
AgMyo5
  SPOT peptide array binding signal intensity: 4.25
AgNbp2
  SPOT peptide array binding signal intensity: ≤ 0
AgRvs167
  SPOT peptide array binding signal intensity: 3
AgSho1
  SPOT peptide array binding signal intensity: ≤ 0
AgSla1-D1-D2
  SPOT peptide array binding signal intensity: 6
AgSla1-D3
  SPOT peptide array binding signal intensity: 1
CaAbp1-D1
  SPOT peptide array binding signal intensity: 2
CaAbp1-D2
  SPOT peptide array binding signal intensity: 4
CaBbc1
  SPOT peptide array binding signal intensity: 0.5
CaBem1-D1
  SPOT peptide array binding signal intensity: ≤ 0
CaBzz1-D1
  SPOT peptide array binding signal intensity: 89
CaBzz1-D2
  SPOT peptide array binding signal intensity: 9.5
CaCyk3
  SPOT peptide array binding signal intensity: ≤ 0
CaFus1
  SPOT peptide array binding signal intensity: 16
CaHof1
  SPOT peptide array binding signal intensity: ≤ 0
CaHse1
  SPOT peptide array binding signal intensity: ≤ 0
CaLsb1
  SPOT peptide array binding signal intensity: 0.75
CaLsb4
  SPOT peptide array binding signal intensity: ≤ 0
CaMyo5
  SPOT peptide array binding signal intensity: 13.5
CaNbp2
  SPOT peptide array binding signal intensity: 17.5
CaRvs167
  SPOT peptide array binding signal intensity: ≤ 0
CaRvs167-3
  SPOT peptide array binding signal intensity: 1.5
CaSho1
  SPOT peptide array binding signal intensity: 28
CaSla1-D1-D2
  SPOT peptide array binding signal intensity: ≤ 0
CaSla1-D3
  SPOT peptide array binding signal intensity: ≤ 0
ScAbp1
  SPOT peptide array binding signal intensity: 0.5
ScBbc1
  SPOT peptide array binding signal intensity: 2.5
ScBem1-D1
  SPOT peptide array binding signal intensity: 0.5
ScBzz1-D1
  SPOT peptide array binding signal intensity: 3
ScBzz1-D2
  SPOT peptide array binding signal intensity: 8.5
ScCyk3
  SPOT peptide array binding signal intensity: ≤ 0
ScFus1
  SPOT peptide array binding signal intensity: ≤ 0
ScHof1
  SPOT peptide array binding signal intensity: ≤ 0
ScHse1
  SPOT peptide array binding signal intensity: 4
ScLsb1
  SPOT peptide array binding signal intensity: ≤ 0
ScLsb2
  SPOT peptide array binding signal intensity: ≤ 0
ScLsb3
  SPOT peptide array binding signal intensity: ≤ 0
ScLsb4
  SPOT peptide array binding signal intensity: 4
ScMyo3
  SPOT peptide array binding signal intensity: 372
ScMyo5
  SPOT peptide array binding signal intensity: 91
ScNbp2
  SPOT peptide array binding signal intensity: ≤ 0
ScPex13
  SPOT peptide array binding signal intensity: ≤ 0
ScRvs167
  SPOT peptide array binding signal intensity: ≤ 0
ScSho1
  SPOT peptide array binding signal intensity: 3
ScSla1-D1-D2
  SPOT peptide array binding signal intensity: ≤ 0
ScSla1-D3
  SPOT peptide array binding signal intensity: 1.5
SpAbp1-D1
  SPOT peptide array binding signal intensity: ≤ 0
SpBbc1
  SPOT peptide array binding signal intensity: ≤ 0
SpBzz1-D1
  SPOT peptide array binding signal intensity: 237
SpBzz1-D2
  SPOT peptide array binding signal intensity: 1.25
SpCyk3
  SPOT peptide array binding signal intensity: ≤ 0
SpHof1
  SPOT peptide array binding signal intensity: ≤ 0
SpHof1-2
  SPOT peptide array binding signal intensity: ≤ 0
SpHof1-3
  SPOT peptide array binding signal intensity: 0.5
SpHse1
  SPOT peptide array binding signal intensity: 1
SpLsb1
  SPOT peptide array binding signal intensity: ≤ 0
SpLsb4
  SPOT peptide array binding signal intensity: ≤ 0
SpMyo1
  SPOT peptide array binding signal intensity: 49.8
SpNbp2
  SPOT peptide array binding signal intensity: 1.5
SpPex13
  SPOT peptide array binding signal intensity: ≤ 0
SpRvs167
  SPOT peptide array binding signal intensity: 3.33
SpSla1-D1-D2
  SPOT peptide array binding signal intensity: ≤ 0
SpSla1-D3
  SPOT peptide array binding signal intensity: ≤ 0
